A short description of experiment [1]: qHTS assay to test for compound auto fluorescence at 535 nm (green) in HEK293 cells (AID 720680).
Experiment [2] in a line: qHTS assay to test for compound auto fluorescence at 460 nm (blue) in HEK293 cell free culture (AID 720681). An outline of the steps:
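Test compounds were pinned into cell-free culture medium (DMEM with 10% FBS) and fluorescence was read directly at Ex/Em 405/460 nm. Signals were expressed as fluorescence equivalents of triamterene, with DMSO vehicle as control.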
(In general: qHTS replaces the single test concentration by a dilution series.)

Experiment [3] can be described thus: qHTS assay to test for compound auto fluorescence at 535 nm (green) in HEK293 cell free culture (AID 720682). An outline of the steps: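 No cells present: wells hold DMEM supplemented with 10% FBS, into which compound or vehicle is pinned. Green emission is then recorded (485 nm excitation, 535 nm emission) and scaled to fluorescein.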
Experiment [4] can be described thus: qHTS assay to test for compound auto fluorescence at 590 nm (red) in HEK293 cell free culture (AID 720683). An outline of the steps:
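Tox21 10K library compounds were pinned into cell-free DMEM with 10% FBS and fluorescence was read at excitation 540 nm. Activity is expressed as Rose Bengal sodium equivalency.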

Experiment [5] in a line: qHTS assay to test for compound auto fluorescence at 590 nm (red) in HepG2 cell free culture (AID 720684). An outline of the steps: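 Readout: intrinsic compound fluorescence at 590 nm emission after 540 nm excitation, scaled to Rose Bengal sodium. Matrix was cell-free MEM with 10% FBS; DMSO vehicle wells served as control.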
Experiment [6] is described as follows: qHTS assay to test for compound auto fluorescence at 460 nm (blue) in HepG2 cell free culture (AID 720685). An outline of the steps:
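Cell-free plates of MEM plus 10% FBS received 23 nL compound or DMSO vehicle; blue-channel (405/460 nm) intensity scored against triamterene as reference fluorophore.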

The nature of experiment [7]: qHTS assay to test for compound auto fluorescence at 535 nm (green) in HepG2 cell free culture (AID 720686).
A short description of experiment [8]: qHTS assay to test for compound auto fluorescence at 460 nm (blue) in HepG2 cells (AID 720687). An outline of the steps:
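Cells (2,000/well in MEM with 10% FBS) attached overnight at 37 C, then were exposed to compound or DMSO for 1 hr at 37 C, 5% CO2. Fluorescence read at Ex/Em 405/460 nm, expressed as triamterene-equivalent signal.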

In experiment [9] the target is Glucocorticoid receptor (Homo sapiens) (UniProt P04150). The experiment is described as follows: qHTS assay to identify small molecule agonists of the glucocorticoid receptor (GR) signaling pathway (AID 720691; active = well fitted activation curve with a large enough effect in the signal ratio in the repeat runs, not every such curve was filed as active; the % refers to the signal ratio). To be noted: GR-bla HeLa, beta-lactamase reporter ratio, 18 h; activation: at 62.4 µM (top of the series) unless noted. An outline of the steps:
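Steps: seed GR-bla HeLa cells, incubate 4 h at 37 C/5% CO2; pin-transfer DMSO-dissolved compounds; incubate 18 h at 37 C; add LiveBLAzer B/G FRET substrate; after 2 h at room temperature, measure fluorescence.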

A short description of experiment [10]: qHTS assay for identifying genotoxic compounds that show differential cytotoxicity against isogenic chicken DT40 cell lines with known DNA damage response pathways - wild type cell line (AID 743012). Note: nearly all actives have a fitted effect of over 60% in size. Note: potency is the fitted concentration of half-maximal effect. An outline of the steps: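 Cytotoxicity in repair-proficient parental chicken DT40 cells serves as the comparator for Rad54/Ku70- and Rev3-deficient lines. Cells were exposed to compounds for 40 h at 37 C/5% CO2, and ATP-based luminescence (CellTiter-Glo) measured viability.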

The nature of experiment [11]: qHTS assay for identifying genotoxic compounds that show differential cytotoxicity against isogenic chicken DT40 cell lines with known DNA damage response pathways - Rad54/Ku70 mutant cell line (AID 743015). Note: nearly all actives have a fitted effect of over 60% in size. Note: potency is the fitted concentration of half-maximal effect.
The nature of experiment [12]: qHTS assay to identify small molecule antagonists of the androgen receptor (AR) signaling pathway - cell viability counter screen (AID 743033; note: nearly all actives have a fitted effect of over 45% in size).
Experiment [13] is described as follows: qHTS assay to identify small molecule antagonists of the androgen receptor (AR) signaling pathway using the MDA cell line - cell viability counter screen (AID 743041; note: nearly all actives have a fitted effect of over 45% in size). An outline of the steps: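 qHTS viability read-out; MDA-kb2 AR-luc; R1881-stimulated; 16 h exposure at 37C, 0% CO2; CellTiter-Fluor, 30 min; fluorescence intensity.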
Experiment [14] can be described thus: qHTS assay to identify small molecule antagonists of the glucocorticoid receptor (GR) signaling pathway - cell viability counter screen (AID 720693). Note: nearly all actives have a fitted effect of over 55% in size.
Experiment [15] is described as follows: qHTS assay for identifying genotoxic compounds that show differential cytotoxicity against isogenic chicken DT40 cell lines with known DNA damage response pathways - Rev3 mutant cell line (AID 743014). Note: nearly all actives have a fitted effect of over 55% in size. Note: potency is the fitted concentration of half-maximal effect.
Experiment [16] concerns the target Androgen receptor (Homo sapiens) (UniProt P10275). As to the kind of experiment: qHTS assay to identify small molecule agonists of the androgen receptor (AR) signaling pathway (AID 743036; active = well fitted activation curve with a large enough effect in the signal ratio in the repeat runs, with a control signal flat, not every such curve was filed as active; the % refers to the signal ratio). An outline of the steps:
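Quantitative HTS of the Tox21 10K library in HEK293 cells bearing a stably integrated UAS-controlled beta-lactamase reporter. Compound exposure lasted 16 h at 37C. Reporter activity was detected by FRET substrate fluorescence after 2 h at room temperature.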

Experiment [17] shares this target. The experiment is described as follows: qHTS assay to identify small molecule agonists of the androgen receptor (AR) signaling pathway using the MDA cell line (AID 743040; note: nearly all actives have a fitted effect of over 20% in size). An outline of the steps: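 Agonist activity is measured as luciferase luminescence in human MDA-kb2 cells whose MMTV reporter responds to both AR and GR. Compounds in DMSO incubate 16 h at 37C, 0% CO2, and ONE-Glo is read after 30 min.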

Experiment [18] shares this target. The experiment is described as follows: qHTS assay to identify small molecule antagonists of the androgen receptor (AR) signaling pathway using the MDA cell line (AID 743042; note: nearly all actives have a fitted effect of over 55% in size). An outline of the steps:
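MDA-kb2 cells (human breast carcinoma, stably carrying an MMTV-luciferase reporter responsive to AR and GR) were plated at 3,000 cells/well and preincubated 5 hr at 37C, then given compound plus R1881 agonist for 16 h. ONE-Glo luminescence was read.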

Experiment [19] addresses Glucocorticoid receptor (Homo sapiens) (UniProt P04150). As to the kind of experiment: qHTS assay to identify small molecule antagonists of the glucocorticoid receptor (GR) signaling pathway (AID 720692; active = well fitted inhibition curve with a large enough effect in the signal ratio in the repeat runs, not every such curve was filed as active; the % refers to the signal ratio). An outline of the steps: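 Antagonism was scored as loss of dexamethasone-driven (5 nM final) reporter signal in HeLa cells bearing a glucocorticoid response element–beta-lactamase construct, after 18 h compound exposure at 37 C and 2 h FRET substrate loading.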

The target of experiment [20] is Androgen receptor (Homo sapiens) (UniProt P10275). As to the kind of experiment: qHTS assay to identify small molecule antagonists of the androgen receptor (AR) signaling pathway (AID 743035; active = well fitted inhibition curve with a large enough effect in the signal ratio in the repeat runs, not every such curve was filed as active; the % refers to the signal ratio). An outline of the steps:
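Steps: seed AR-UAS-bla GripTite HEK293 cells, incubate 4 h at 37C; pin in test compound, then add agonist R1881; incubate 16 h at 37C; add LiveBLAzer B/G FRET substrate, 2 h at room temperature; read fluorescence.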

Values joined by “and” are separate entries in the source; they are usually repeats but may differ in a detail not shown here. Identical values can stand only once. Inconclusive results are not listed. Where a structure was tested more than once in an assay, its records may differ in their call. Active and inactive are the calls of the source. Unless noted, calls come from the whole dose curve; as a rule, active = well fitted curve in the direction sought with a large enough effect in the repeat runs; inconclusive = weak or mixed curves; inactive = no such curve, though single readings can be large; an effect the other way counts as inactive or inconclusive.

Glucocorticoid receptor (Homo sapiens), sequence (P04150 whole entry, looked up): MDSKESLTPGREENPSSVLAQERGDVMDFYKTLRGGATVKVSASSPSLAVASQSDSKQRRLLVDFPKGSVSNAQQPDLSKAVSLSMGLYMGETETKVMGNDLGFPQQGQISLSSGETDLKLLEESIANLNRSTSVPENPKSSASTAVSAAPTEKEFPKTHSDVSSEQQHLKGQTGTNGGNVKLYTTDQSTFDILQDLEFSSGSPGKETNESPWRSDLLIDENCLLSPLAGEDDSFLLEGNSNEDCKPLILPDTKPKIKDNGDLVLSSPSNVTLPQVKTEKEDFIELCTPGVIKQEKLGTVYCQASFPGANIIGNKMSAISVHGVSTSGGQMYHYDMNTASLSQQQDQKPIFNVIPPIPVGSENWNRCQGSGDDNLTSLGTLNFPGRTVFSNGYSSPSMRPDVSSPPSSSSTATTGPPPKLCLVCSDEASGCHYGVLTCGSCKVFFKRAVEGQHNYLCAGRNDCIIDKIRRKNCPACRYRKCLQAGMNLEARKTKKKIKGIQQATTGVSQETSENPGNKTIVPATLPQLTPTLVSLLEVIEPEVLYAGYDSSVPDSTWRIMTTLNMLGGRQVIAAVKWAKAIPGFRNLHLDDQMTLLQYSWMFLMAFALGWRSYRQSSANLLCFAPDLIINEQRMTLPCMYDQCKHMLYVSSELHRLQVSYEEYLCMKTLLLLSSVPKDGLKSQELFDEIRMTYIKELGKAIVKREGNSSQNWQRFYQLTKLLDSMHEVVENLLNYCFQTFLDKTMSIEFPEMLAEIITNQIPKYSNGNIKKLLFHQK
Androgen receptor (Homo sapiens), sequence (P10275 whole entry, looked up): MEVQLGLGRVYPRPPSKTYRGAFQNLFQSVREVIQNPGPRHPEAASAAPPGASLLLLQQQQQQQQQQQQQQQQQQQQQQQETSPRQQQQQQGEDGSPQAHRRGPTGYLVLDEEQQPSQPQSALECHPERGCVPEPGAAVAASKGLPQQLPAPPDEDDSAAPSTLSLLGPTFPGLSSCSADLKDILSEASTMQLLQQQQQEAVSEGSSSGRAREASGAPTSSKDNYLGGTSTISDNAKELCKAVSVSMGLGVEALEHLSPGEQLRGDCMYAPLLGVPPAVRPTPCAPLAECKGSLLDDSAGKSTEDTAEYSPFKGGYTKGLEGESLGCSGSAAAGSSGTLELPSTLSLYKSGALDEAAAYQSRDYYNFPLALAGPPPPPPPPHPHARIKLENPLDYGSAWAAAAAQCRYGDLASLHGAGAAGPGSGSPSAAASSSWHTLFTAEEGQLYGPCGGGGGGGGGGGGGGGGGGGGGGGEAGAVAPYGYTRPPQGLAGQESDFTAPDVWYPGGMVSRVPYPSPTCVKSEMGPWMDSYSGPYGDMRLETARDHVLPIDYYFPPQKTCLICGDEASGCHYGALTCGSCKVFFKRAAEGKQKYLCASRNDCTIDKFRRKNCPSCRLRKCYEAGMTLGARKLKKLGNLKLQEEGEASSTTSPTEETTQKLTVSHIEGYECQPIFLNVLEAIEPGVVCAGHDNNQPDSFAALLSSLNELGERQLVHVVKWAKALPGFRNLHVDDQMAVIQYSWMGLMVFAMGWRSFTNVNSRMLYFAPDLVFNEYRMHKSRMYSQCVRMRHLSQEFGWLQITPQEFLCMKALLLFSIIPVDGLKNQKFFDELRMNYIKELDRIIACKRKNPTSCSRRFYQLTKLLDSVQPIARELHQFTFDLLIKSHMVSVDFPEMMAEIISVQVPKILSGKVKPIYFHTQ

In the case of `C[C@@H](O)[C@H]1C(=O)N2C(C(=O)O)=C(S[C@@H]3CN[C@H](C(=O)N(C)C)C3)[C@H](C)[C@H]12`, the call in [1], in [3], in experiment [4], in experiment [5], in [7] and in [8] was inactive. For the same compound, the Potency entry in experiment [2], in experiment [6], in experiment [9], in experiment [10], in experiment [11] and in experiment [12] was “inactive” throughout. Besides, the Potency entry in experiment [13] is “inactive”.

For the compound `Oc1ccc(OCc2ccccc2)cc1`, the result in experiment [1], in experiment [3], in experiment [4], in experiment [5], in experiment [7] and in [8] was inactive. Also, the compound was called inactive in experiment [16], in [17] and in [18]. In addition, the Potency entry in [2], in [6], in experiment [9], in experiment [14], in experiment [12] and in experiment [13] was “inactive” each time. The Potency in experiment [10] is 2.54 µM (active) and 8.45 µM (active); in [15], 2.85 µM (active) and 5.33 µM (active).

As for `O=C(O)c1ccc([N+](=O)[O-])cc1`, the compound was called inactive in experiment [1], in experiment [3], in experiment [4], in experiment [5], in experiment [7] and in experiment [8]. The Potency result in [2], in experiment [6], in experiment [9], in experiment [19], in experiment [14] and in experiment [10] was “inactive” each time. Also, the Potency entry in experiment [15], in experiment [11], in experiment [12] and in experiment [13] was “inactive” throughout.

Regarding `CN(CCOc1ccc(CC2SC(=O)NC2=O)cc1)c1ccccn1` (centres undefined), the compound was classed as inactive in [1], in experiment [3], in experiment [4], in experiment [5], in experiment [7] and in experiment [8]. In addition, the Potency result in experiment [2], in experiment [6], in [14], in experiment [12] and in experiment [13] was “inactive” throughout. In addition, the Potency result in experiment [10] was “inactive and 60.8 µM (active)”; in experiment [15], “inactive and 60.8 µM (active)”; in [11], 27.1 µM (active).

Take `O=C(O)c1cc(-c2ccccc2)nc2ccccc12`: the compound was classed as inactive in experiment [1], in experiment [3], in [4], in experiment [5], in experiment [7] and in [8]. For the same compound, the call in [20], in [16], in experiment [17] and in [18] was inactive. Moreover, the Potency result in [2], in [6], in experiment [9], in experiment [19], in experiment [10] and in experiment [15] was “inactive” throughout. The Potency result in experiment [11], in [12] and in experiment [13] was “inactive” in each case.

`CC(=O)CCc1ccccc1`: the compound was called inactive in [1], in experiment [3], in [4], in [5], in experiment [7] and in experiment [8]. In addition, the Potency entry in experiment [2], in experiment [6], in experiment [14], in experiment [10], in experiment [15] and in [11] was “inactive” throughout. Further, the Potency result in experiment [12] and in experiment [13] was “inactive” throughout.

Take `CCCCCC/C=C/CCCCCCCC(=O)O`: the outcome in experiment [1], in [3], in experiment [4], in [5], in experiment [7] and in [8] was inactive. For the same compound, the Potency entry in experiment [2], in experiment [6], in [9], in experiment [19], in experiment [10] and in experiment [15] was “inactive” in each case. The Potency result in experiment [11], in experiment [12] and in experiment [13] was “inactive” each time.

With `Cc1cc(O)cc(C)c1Cl`, the outcome in experiment [1], in experiment [3], in experiment [4], in experiment [5], in [7] and in experiment [8] was inactive. Moreover, the Potency entry in experiment [2], in [6], in [9], in experiment [19], in [14] and in experiment [10] was “inactive” throughout. The Potency entry in experiment [15], in [11], in [12] and in [13] was “inactive” throughout.

These data come from PubChem BioAssay (Tox21).
